A selection: hits, their analogues and other compounds. The true share with any hit is near 4.3%.
Anthrax LF prot = inhibitors of Bacillus anthracis lethal factor protease; multiplex microsphere protease cleavage assay, LF; inhibition, % at 10 µM; hit rate 0.12% among 360,000; further: plate controls were buffer without enzyme for full effect and enzyme alone for no effect
Autofluor counter = compound fluorescence in toxin protease inhibitor counterscreen; compound autofluorescence counterscreen, microsphere flow cytometry; hits give high values; fluorescence intensity (test concentration not listed); hit rate 3.1% among 360,000; AID 624483; in the data active means fluorescence intensity above about 16000; inconclusive means no clear call, values can overlap the other calls
BoNT A protease = inhibitors of Botulinum neurotoxin A light chain protease. multiplex microsphere protease substrate cleavage, flow cytometry. inhibition, % at 10 µM. hit rate 0.17% among 360,000; further: plate controls were buffer without enzyme for full effect and enzyme alone for no effect
MazF activator = activators of E. coli MazEF toxin-antitoxin RNase. activation, % at 20 µM. hit rate 0.32% among 350,000. FAM/BHQ RNA-DNA oligo cleavage fluorescence, 5 h. P0AE70; in the data active means activation above about 50%
Target sequence (P0AE70 whole entry, looked up): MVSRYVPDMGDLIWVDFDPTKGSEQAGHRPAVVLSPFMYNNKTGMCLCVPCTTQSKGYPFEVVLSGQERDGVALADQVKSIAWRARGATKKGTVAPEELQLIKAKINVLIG
BoNT F protease = BoNT F light chain protease inhibition | Multiplex microsphere protease cleavage assay, flow cytometry | hit rate 0.22% among 360,000 | inhibition, % at 10 µM; in the data active means inhibition above about 35%, passing the limit was not always enough; inconclusive means no clear call, values can overlap the other calls; further: plate controls were buffer without enzyme for full effect and enzyme alone for no effect
PfHsp40 yeast = compounds rescuing yeast from Plasmodium falciparum HSP40 toxicity | S. cerevisiae expressing PfHsp40, growth rescue, ATP luminescence | growth rescue, % at 12.5 µM | hit rate 0.68% among 340,000 | AID 504582; in the data active means growth rescue above about 28%, passing the limit was not always enough; inconclusive means no clear call, values can overlap the other calls;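 further: yeast W303a lacking pdr1 and pdr3 grown in galactose medium; growth measured after three days at 30 °C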
* marks the source's active call; other numbers are inactive results; ? = inconclusive; · = not tested or not shown; + = active, no number. Unless noted, no stated cut-off is given here; in the data, active means inhibition above about 30%; inconclusive means no clear call, values can overlap the other calls; inactive means below that.

SMILES	Anthrax LF prot	Autofluor counter	BoNT A protease	MazF activator	BoNT F protease	PfHsp40 yeast
CCN(CC)S(=O)(=O)c1cccc(C(=O)NC2CCCCC2)c1	1	21448*	?	2	-1	-1
Cn1c(SCCOc2ccccc2Cl)nnc1-c1cccs1	0	22281*	2	-6	-1	-1
CC(C)C(NCc1c(Cl)cccc1Cl)C(=O)O (stereo unspecified)	-1	21266*	5	2	7	0
Cc1ccc(NC(=O)c2ccccc2N(C)S(C)(=O)=O)cc1C	-2	23559*	1	0	-3	0
CCCN(C(=O)COC(=O)CCOc1ccccc1C)c1c(N)n(Cc2ccccc2)c(=O)[nH]c1=O	1	5234	0	-9	8	1
CC(C)c1ccc(OCC(=O)NCc2n[nH]c(=O)c3ccccc23)cc1	·	·	·	-1	·	0
Cc1ccc(/C=C2\SC(=S)N(C3CCS(=O)(=O)C3)C2=O)o1 (stereo unspecified)	15	2152	35*	0	11	5
Cc1ccc2c(c1)N(Cc1ccccc1)C(=O)C(C)O2 (stereo unspecified)	-6	3856	0	·	-2	·
O=C(NCC(c1cccs1)N1CCOCC1)C1CCN(S(=O)(=O)c2cccc(C(F)(F)F)c2)CC1 (stereo unspecified)	-4	5726	2	4	-2	0
O=C1CC2CC1C(C(=O)O)C2C(=O)O (stereo unspecified)	-9	3796	-1	-1	5	-1
CC(C)Cc1ccc(C(C)C(=O)N2CCOCC2)cc1 (stereo unspecified)	0	22712*	?	-7	3	1
CCOC(=O)N1CCC(NC(=O)C2CCN(S(=O)(=O)c3cccs3)CC2)CC1	-2	20126*	1	4	1	0
Fc1ccccc1N1CCN(Cc2cc(-c3ccccc3)on2)CC1	-5	3052	-2	0	-6	1
O=C(CN1CCOCC1)Nc1ccc(-c2nc3ccccc3[nH]2)cc1	0	23886*	-2	-1	-5	1
C/C(N)=C(/C#N)C(=O)CSc1cc(C)c2cc(C)cc(C)c2n1	-2	4196	0	-11	-11	-1
COc1cc(-c2nc(-c3cccnc3)no2)cc(OC)c1OC	1	2042	0	-5	1	-1
COc1ccc(C(=O)COC(=O)c2ccccc2O)c(OC)c1	-1	2906	0	3	-9	1
Cc1noc(C)c1S(=O)(=O)N(C)C[C@H]1Oc2c(NC(=O)NC(C)C)cccc2C(=O)N([C@H](C)CO)C[C@@H]1C	5	3516	0	3	-4	0
Cn1nc(C(F)(F)F)c(C(=O)Nc2ccc(Cl)cc2)c1Cl	2	?	?	4	-5	-1
Cc1ccc(C)c(C(=O)n2cnnc2N)c1	-2	3397	0	5	-16	3
O=c1cc(-c2ccccc2)c2c([nH]1)CCCC2	-8	19679*	5	0	7	0
CCOC(=O)N1CCN(C(=O)CSCC(=O)Nc2nc(-c3ccc4c(c3)OCO4)cs2)CC1	-6	19205*	2	-2	2	1
CCCCOc1ccc(/C=C/C(=O)NCCc2nc3ccccc3[nH]2)cc1	-2	21858*	-4	-10	-8	-1
COCCNC(=O)c1ccc2c(c1)NC(=O)CS2	-8	19046*	2	1	0	-1
CCOC(=O)c1c(-c2cccs2)csc1NC(=O)c1ccncc1	4	4274	-1	10	4	1
SMILES	Anthrax LF prot	Autofluor counter	BoNT A protease	MazF activator	BoNT F protease	PfHsp40 yeast
Cc1cc(C)n(-c2ccc(C(=O)Nc3cccnc3)cc2)n1	2	3672	1	5	26	0
O=C(c1ccc(S(=O)(=O)N2CCC(c3nc4ccccc4s3)CC2)cc1)N1CCCCC1	1	5121	0	-4	-4	0
COc1ccc(OC)c(NC(=O)CSc2nc(=O)n(CCN3CCOCC3)c3c2CCCC3)c1	-8	6133	-3	2	-10	-1
Oc1ccccc1-c1nnc(SCCN2CCOCC2)n1Cc1ccccc1	-2	3753	0	10	9	249*
COc1ccc(-c2oc3ncnc(N)c3c2-c2ccccc2)cc1	1	21630*	3	15	4	-1
CN(Cc1ccccc1)C(=O)CN1C(=O)c2ccccc2C1=O	26	3400	-3	-4	-3	-1
Cc1ccccc1NC(=S)NCc1ccc2c(c1)cc(C)n2C	0	4862	12	9	-20	0
Cc1ccc(Cn2nnc(C(=O)Nc3cccc(C)c3C)c2N)cc1	1	19408*	?	0	2	2
CCN(CC)CCN1C(=O)C(=O)/C(=C(/O)c2c(C)[nH]c(C(=O)OC)c2C)C1c1ccccc1 (stereo unspecified)	·	·	·	-4	·	-1
Cc1cccc(C(C)C)c1NC(=O)COC(=O)CNS(=O)(=O)c1ccccc1	-1	?	5	2	19	·
CCOC(=O)c1ccccc1NC(=O)CC(C)CC(=O)O (stereo unspecified)	0	2485	0	12	-13	0
Cn1nnnc1N=N/C(=N/Nc1ccccc1)c1ccccc1	-11	2856	-4	2	-22	234*
Cc1cc2c(cc1C)[n+](C)cn2CC(O)COCc1ccccc1 (stereo unspecified)	-3	22173*	3	6	4	-1
CCCn1nc(C(=O)N2CCN(S(=O)(=O)c3ccc(C)c(C)c3)CC2)c2ccccc2c1=O	-5	8794	1	10	1	69*
COc1ccc(C)cc1NC(=S)NNC(=O)c1c(Br)cnn1C	2	4228	-1	4	-4	0
O=C(COC(=O)c1cc[n+]([O-])cc1)Nc1ccc(Cl)cc1Cl	1	5779	-2	-2	-7	-1
Cc1ncc(C[n+]2ccc(C)c(C)c2)c(N)n1	-10	3839	1	4	-2	0
COC(=O)c1[nH]c(C)c(/C(O)=C2\C(=O)C(=O)N(CCN(C)C)C2c2cccc(OC)c2OC)c1C (stereo unspecified)	-1	9911	0	2	0	-1
Cc1ccc(N2C(=O)C3C4C=CC(C4)C3C2=O)cc1C (stereo unspecified)	-4	22226*	2	11	2	1
CC(C)(C)c1cn(-c2ccc(F)cc2)c(=S)[nH]1	0	19889*	?	-3	9	1
O=[N+]([O-])c1cccc(C(=Nc2ccc(Cl)cc2)NO)c1	-5	6289	-1	5	-8	0
c1ccc(-n2c(-c3ccncc3)nnc2-c2ccco2)cc1	-2	16681*	0	1	4	0

High-throughput results: PubChem, several laboratories
